Compound activity from PubChem BioAssay.
TSHR ag – qHTS Assay for Agonists of the Thyroid Stimulating Hormone Receptor. Potency, µM (top dose mostly 57.1 µM), without a hit: at the highest dose activation, usual class: activators. 73,000 compounds, 0.48% hits. Thyrotropin receptor (Homo sapiens), P16473. HEK293-CNG-TSHR cells (CNG channel as cAMP sensor), membrane potential dye, cAMP; active = well fitted activation curve with a large enough effect in the main read-out, with a control signal flat, not every such curve was filed as active; inconclusive = small, poorly fitted or top-dose-only effect, or a change in a side signal; inactive = no such curve, though single readings can be large or run the other way; % of control where 0% means no effect;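 note: the control signal comes from parental cells without the receptor; potency is the fitted concentration of half-maximal effect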
Target sequence (P16473 whole entry, looked up): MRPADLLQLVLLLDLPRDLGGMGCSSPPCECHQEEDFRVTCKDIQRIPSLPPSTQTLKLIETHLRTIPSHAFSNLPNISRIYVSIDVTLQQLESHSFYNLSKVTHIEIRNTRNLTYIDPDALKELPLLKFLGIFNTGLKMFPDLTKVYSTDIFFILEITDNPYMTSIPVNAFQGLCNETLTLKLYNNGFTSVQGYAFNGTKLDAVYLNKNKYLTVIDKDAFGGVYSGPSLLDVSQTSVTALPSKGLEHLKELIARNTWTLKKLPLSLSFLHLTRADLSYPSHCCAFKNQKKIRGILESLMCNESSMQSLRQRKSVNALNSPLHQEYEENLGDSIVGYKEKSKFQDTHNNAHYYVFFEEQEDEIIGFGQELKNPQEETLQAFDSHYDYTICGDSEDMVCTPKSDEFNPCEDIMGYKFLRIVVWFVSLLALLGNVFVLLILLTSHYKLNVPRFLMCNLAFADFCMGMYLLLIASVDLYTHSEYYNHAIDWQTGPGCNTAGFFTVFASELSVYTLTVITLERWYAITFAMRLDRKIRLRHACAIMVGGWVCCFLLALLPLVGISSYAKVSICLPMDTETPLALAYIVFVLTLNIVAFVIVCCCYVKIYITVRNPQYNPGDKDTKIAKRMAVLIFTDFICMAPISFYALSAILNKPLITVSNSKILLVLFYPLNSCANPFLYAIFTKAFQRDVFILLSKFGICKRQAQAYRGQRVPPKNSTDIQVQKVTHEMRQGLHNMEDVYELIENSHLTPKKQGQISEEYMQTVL
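HEK 293 cells stably expressing TSHR and a cAMP-gated CNG channel; parental CNG-only cells as counterscreen. Cells preloaded 60 min with membrane potential dye plus 100 uM RO 20-1724, then compound 30 min; fluorescence read at 590 nm.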
HBB splice mod – qHTS Assay for Modulators of Hemoglobin Beta Chain Splicing; 65,000 compounds, 0.06% hits; HBB splicing reporter cell assay, activation; EGFP reporter with mutant IVS2-654 intron; response scale: normalised to 500 nM splice-correcting PNA; Potency, µM (top dose mostly 46.1 µM), for inactives: top-dose activation, actives largely listed as activators; note: potency is the fitted concentration of half-maximal effect; 0% is about no effect
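Compounds were applied for 2 days to HeLa EGFP-654 cells, 500/well in Optimem with 2% FCS. The reporter's EGFP is disrupted by mis-splicing of beta-globin intron IVS2-654. Readout: summed well GFP fluorescence from 488 nm laser scanning; reference was 500 nM antisense […] 654 PNA.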
Ub-GFP proteasome – Ubiquitin-GFP Assay. Ubiquitin-GFP reporter cells, proteasome inhibition, GFP fluorescence; response scale: untreated = 0%, 10 µM MG-132 = 100%. Potency, µM (titrated, usually from 45.9 µM), for inactives: at the top dose activation (GFP accumulation), hits mostly activators. AID 526, 2006. 67,000 tested, under 10 active; active = well fitted activation curve with a large enough effect, not every such curve was filed as active; inconclusive = small, poorly fitted or top-dose-only effect, or another doubt; inactive = no such curve, though single readings can be large or run the other way; note: potency is the fitted concentration of half-maximal effect
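Proteasome blockade was scored as a rise in GFP-expressing U2OS cells carrying a ubiquitin(G76V)-GFP construct, imaged after 4 hr compound treatment at 37 °C across a 46 uM–2.9 nM series.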
HEK293 cAMP ctrl – qHTS Assay for Agonists of the Thyroid Stimulating Hormone Receptor: Activators of Intracellular cAMP Concentrations in Parental HEK 293. parental HEK293 CNG cAMP sensor, membrane potential fluorescence. Potency, µM (series often up to 57.1 µM), for the others: at the highest dose activation, actives largely listed as activators. 73,000 compounds, 2.5% hits; note: potency is the fitted concentration of half-maximal effect; % of control where 0% means no effect; nearly all actives have a fitted effect of over 55% in size
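Parental HEK 293 cells stably expressing a cAMP-gated CNG channel were loaded with membrane potential dye containing 100 uM RO 20-1724 for 60 min. Compound added for 30 min; depolarization read as fluorescence intensity at 590 nm.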
GFP derepression – qHTS Assay for Epigenetic Modulators; mouse C127i GFP locus derepression, cytometry, 30 h; Potency, µM (series often up to 46.1 µM), without a hit: top-dose GFP derepression (activation); 68,000 compounds, 0.09% hits; note: % of control where 0% means no effect
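Read-out is the number of GFP-positive cells, scored as fluorescent objects 20 to 120 um wide, reflecting derepression of a silenced CMV-GFP reporter in murine C127i cells after 30 h compound exposure at 37 C.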
ERK AVP block – qHTS Assay for Inhibitors of the ERK Signaling Pathway using a Homogeneous Screening Assay | HEK293-V1b, vasopressin-stimulated pERK AlphaScreen | Potency, µM (highest dose often 57.5 µM), without a hit: top-dose activity, negative = inhibition, usual class: inhibitors | 72,000 compounds, 0.99% hits; note: potency is the fitted concentration of half-maximal effect; % is set by controls: 0 for no effect and ±100 for the full control effect; nearly all actives have a fitted effect of over 55% in size
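Phosphorylated ERK1/2 detected via AlphaScreen bead proximity in lysates of V1b-expressing HEK293 cells given 25 nM vasopressin for 5 min after 30 min compound exposure (37 °C). AC50 from Hill equation; basal DMSO 0%, vasopressin 100%.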
The depositor's hits bear a star; ? = inconclusive; . = not tested or not shown; ! = a repeat was not active; [ ] = dose if it differs, or a comment. The list is not random: actives were taken first. Their share in the collection is about 3.8%. Unless noted, calls come from the whole dose curve; as a rule, active = well fitted curve in the direction sought with a large enough effect; inconclusive = small, poorly fitted or top-dose-only effect, or another doubt; inactive = no such curve, though single readings can be large; an effect the other way counts as inactive or inconclusive.

SMILES	TSHR ag	HBB splice mod	Ub-GFP proteasome	HEK293 cAMP ctrl	GFP derepression	ERK AVP block
COC(=O)[C@]1(C)C[C@H]1[C@H](NP(=O)(c1ccccc1)c1ccccc1)c1ccccc1	?	1%	.	?	.	-19%
O=C(Cn1cc(C(=O)c2ccccc2F)c2ccccc21)NCc1ccco1	16%	0%	-2%	7%	3%	-16%
Ic1ccccc1CN[C@@H]1C2CCN(CC2)[C@H]1C(c1ccccc1)c1ccccc1	?	0%	3%	?	-1%	17%
O=C(O)[C@@H](O)[C@@H](O)[C@@H]1[O][Sb][O][C@@H]1CO	.	-2%[9.22 µM]	-5%[9.17 µM]	-5%[11.4 µM]	0%[9.22 µM]	0%[11.5 µM]
N[C@H](Cn1cc(I)c(=O)[nH]c1=O)C(=O)O	2%	1%	10%	6%	-1%	.
Cc1ccc2ccccc2c1C	.	0%	.	.	.	-23%
O=c1ccc2cc(O[C@@H]3O[C@@H](CO)[C@@H](O)[C@@H](O)[C@H]3O)c(O)cc2o1	-1%	.	11%	-1%	5%[9.22 µM]	.
Oc1cc(Cl)c(Cl)cc1Cl	.	-1%	.	14%	.	10%
COC1=C[C@H]2[C@@H]3Cc4ccc(OC)c(O)c4[C@@]2(CCN3C)CC1=O	11%	.	-3%	1%	-2%[9.22 µM]	.
N#Cc1ccccc1Cn1cc(C(=O)c2ccco2)c2ccccc21	?	.	4%	16µM*	0%	-16%
Cc1c2ccncc2c(C)c2c1[nH]c1ccccc12	-21%[25.6 µM]	13µM*	-5%[20.5 µM]	5%[25.6 µM]	13µM*!	13%
NC(=NCCC[C@@H](N)C(=O)O)N[N+](=O)[O-]	?	1%	-2%	?	0%	.
CN1CCc2cc3c(cc2[C@@H]1[C@H]1OC(=O)c2c1ccc1c2OCO1)OCO3	?	.	0%	?	-2%[9.22 µM]	.
CNC(=O)[C@H]1C[C@@H]1[C@H](NP(=O)(c1ccccc1)c1ccccc1)c1ccccc1	?	2%	.	16µM*	.	9%
CN(CC1COc2ccccc2O1)c1nc(-c2cccnc2)nc2ccccc12 (configuration not stated)	?	0%[57.5 µM]	1%	25µM*	-2%	17%
Cn1nc(-c2ccc(OCC(=O)N3CCN(Cc4ccccc4)CC3)cc2)c2ccccc2c1=O	?	1%	10%	?	0%	32µM*
C=CCCN1C[C@@H]2C[C@H](C1)c1cccc(=O)n1C2	-5%	.	0%	3%	-9%[9.22 µM]	.
Oc1c(Cl)c(Cl)cc(Cl)c1Cl	?	-2%	.	40µM*	.	6%
Oc1cc(Cl)c(Cl)c(Cl)c1Cl	?	-1%	.	40µM*	.	-7%
CC[C@H]1CN2CC[C@@H]1C[C@@H]2[C@H](O)c1ccnc2ccccc12	1%	.	2%	0%	0%[9.22 µM]	.
N#CC(C#N)=NNc1cccc(Cl)c1	?	0%	.	0.63µM*	.	12%
Cc1cc2c(C(C)C)c(O)c(O)c(C=O)c2c(O)c1-c1c(C)cc2c(C(C)C)c(O)c(O)c(C=O)c2c1O	-11%	-1%[20.6 µM]	10%	2%	0%	25µM*!
c1ccc(/N=C2\N=C(Nc3ccccn3)c3ccccc32)nc1	7.9µM*	0%[57.5 µM]	-2%	19%	13µM*	?
CCNC(=O)C1OC(n2cnc3c(N)ncnc32)C(O)C1O (configuration not stated)	?	.	.	0.63µM*	.	.
O=C1OC(=O)c2c(Cl)c(Cl)c(Cl)c(Cl)c21	?	0%	.	40µM*	.	-5%
SMILES	TSHR ag	HBB splice mod	Ub-GFP proteasome	HEK293 cAMP ctrl	GFP derepression	ERK AVP block
C=C[C@@H]1C[C@@]1(C)[C@@H](NP(=O)(c1ccccc1)c1ccccc1)c1ccccc1	?	-1%	.	5µM*	.	-6%
CC(C)(C)C(=O)C1C(=O)c2ccccc2C1=O	-2%	16µM*	.	20%	.	11%
Cc1noc(C)c1C(=O)N1CCC2(CC1)OCCO2	2%	-1%	6%	2%	-3%	-12%
O=c1cccc2n1C[C@H]1C[C@@H]2CN(CCO)C1	0%	.	-3%	-1%	-5%[9.22 µM]	.
N#CC(C(=O)C12CC3CC(CC(C3)C1)C2)c1nc2ccccc2[nH]1 (configuration not stated)	?	0%	7%	3.2µM*	0%	?
CC(C)OC(=O)Nc1cccc(Cl)c1	.	.	.	.	.	10%
N#Cc1ccccc1Cn1cc(C(=O)C2CC2)c2ccccc21	?	.	-1%	?	0%	-7%
CCN(CC)c1ncnc2c1ncn2[C@@H]1O[C@@H](COP(=O)(O)OP(=O)(O)C(Br)(Br)P(=O)(O)O)[C@H](O)[C@H]1O	2%	.	-3%	1%	-1%	-15%
Cc1cccc(N2CCc3c2nc2ccccc2c3N)c1	-51%	3%[57.5 µM]	-3%	-74%	1%	25µM*!
C=C(C)[C@H]1Cc2c(ccc3c2O[C@H]2COc4cc(OC)c(OC)cc4[C@@H]2C3=O)O1	?	-3%	-1%	?	-2%	6%
Cc1noc(C)c1C(=O)N1CCC2(CCCN(CC(C)C)C2)CC1	?	4%	4%	16µM*	2%[9.22 µM]	22%
COC(=O)[C@@H]1C[C@@H]1[C@@H](NP(=O)(c1ccccc1)c1ccccc1)c1ccccc1	?	0%	.	10µM*	.	.
CCC(=O)c1cn(Cc2ccccc2C#N)c2ccccc12	?	0%[57.5 µM]	2%	20µM*	0%	0%
C[C@@H]1CC[C@@]2(OC1)O[C@H]1[C@@H](O)[C@H]3[C@@H]4CC[C@H]5C[C@@H](O[C@@H]6O[C@H](CO)[C@H](O[C@@H]7O[C@H](CO)[C@@H](O)[C@H](O[C@@H]8OC[C@@H](O)[C@H](O)[C@H]8O)[C@H]7O[C@@H]7O[C@H](CO)[C@@H](O)[C@H](O[C@@H]8O[C@H](CO)[C@@H](O)[C@H](O)[C@H]8O)[C@H]7O)[C@H](O)[C@H]6O)[C@H](O)C[C@]5(C)[C@H]4CC[C@]3(C)[C@H]1[C@@H]2C	?	0%	.	?	.	32µM*
O=C1C=CC(=O)c2c1ccc1c2ccc2ccccc21	-18%[25.6 µM]	1%[20.6 µM]	7%[20.5 µM]	1%[25.6 µM]	-1%[20.6 µM]	13µM*
CCCN(CCC)[C@@H]1CCc2c(OC)cccc2[C@@H]1C	?	.	2%	32µM*	0%	-16%
N#CC(C#N)=NNc1ccc(OC(F)(F)F)cc1	?	-1%	.	0.63µM*	.	26%
Cn1cccc1CN1CCN(C(=O)COc2ccccc2)CC1	8%	.	.	-3%	.	.
